PubChem BioAssay (NCI)
This is part of a sample that, as a whole, favours compounds with a hit. Of some 83,000 tested, about 20% had one in any assay.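 48-hour exposure, single concentration, 96-well plates; percent growth endpoint where 0 means no net growth. Active: below 10.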 The source made the active and inactive calls.

Columns and labels:
Assay in all cases: NCI-60 one-dose screen, 48 h (100 = growth as untreated, 0 = no growth, -100 = all killed)
Conditions in all cases: 10 µM unless noted
[1] = system: NCI-H23 lung
[2] = system: NCI-H226 lung
[3] = system: NCI-H322M lung
[4] = system: HOP-62 NSCLC
[5] = system: NCI-H460 lung
[6] = system: HOP-92 NSCLC
[7] = system: NCI-H522 lung
[8] = system: A549/ATCC NSCLC
[9] = system: 786-0 renal
[10] = system: COLO 205 colon
[11] = system: DU-145 prostate
[12] = system: K-562 leukemia
[13] = system: MALME-3M melanoma
[14] = system: MDA-MB-231 breast
[15] = system: RXF 393 renal
[16] = system: SF-268 CNS
[17] = system: SF-539 CNS
[18] = system: UACC-257 melanoma
[19] = system: M14 melanoma

Measured: growth

CC(C)CC(NC(=O)C(CCCN=C(N)N)NC(=O)OCc1ccccc1)C(=O)NC(CNC(=O)/C=C/c1ccccc1)C(C)C (centres undefined)
inactive: [1] 109% | [2] 100% | [3] 104% | [4] 107% | [5] 108% | [6] 89.2% | [7] 98.7% | [8] 108% | [9] 101% | [10] 117% | [11] 107% | [12] 92.3% | [13] 107% | [14] 109% | [15] 107% | [16] 107% | [17] 96.4% | [18] 107% | [19] 106%

COc1ccc(-n2nc(C(=O)NCC(=O)Nc3nc4cc(OC)ccc4s3)c3ccccc3c2=O)cc1
active: [2] -11.1% | [4] -78.7% | [5] 1.04% | [6] -34.9% | [7] -9.83% | [8] 0.477% | [11] -28.9% | [13] -13.8% | [14] -13.6% | [15] -38.1% | [16] -13.6% | [17] -93% | [18] -4.82%
inactive: [1] 19.5% | [3] 31.4% | [9] 20.4% | [10] 32.7% | [12] 73.9% | [19] 44.3%

COc1ccc(C2C=C(c3ccc(Cl)cc3)N=C3SC=CN32)cc1 (centres undefined)
inactive: [1] 101% | [2] 112% | [3] 133% | [4] 108% | [5] 103% | [6] 86.4% | [7] 113% | [8] 104% | [9] 97.8% | [10] 109% | [11] 129% | [12] 104% | [13] 108% | [14] 112% | [15] 122% | [16] 119% | [17] 104% | [18] 108% | [19] 109%

COc1cc2cc(C(=O)Nc3ccccc3)c(N)nc2cc1OC
inactive: [1] 77.6% | [2] 65.2% | [3] 44.1% | [4] 47.7% | [8] 15.3% | [9] 21.2% | [11] 12.7% | [16] 26.2% | [17] 34.3%
active: [5] -40.2% | [6] -11.4% | [7] -65.3% | [10] -93.3% | [12] -49.2% | [13] -78.2% | [14] -49.6% | [15] -14.7% | [18] -81.3% | [19] -67.3%

CCN(CC)CCCCCCCNc1cc(OC)cc2c(C)ccnc12
inactive: [1] 87.6% | [2] 86.6% | [3] 94.8% | [4] 93.3% | [5] 85.2% | [6] 57.5% | [7] 71.4% | [8] 94.7% | [9] 80.8% | [10] 72.9% | [11] 102% | [12] 36.7% | [13] 103% | [14] 54.1% | [15] 91.6% | [16] 91.1% | [17] 91.3% | [18] 92.6% | [19] 97.6%

Nc1nc2ccc([C@@H]3Nc4ccc5[nH]ncc5c4[C@H]4[C@H]5CCC(C5)[C@H]43)cc2s1
active: [3] -13% | [5] -26.8% | [7] -65.7% | [10] 6.12% | [11] 9.96% | [13] -55.7% | [15] -4.16% | [17] 0.597%
inactive: [1] 23.2% | [2] 24.2% | [4] 12.2% | [6] 74.7% | [8] 25.8% | [9] 43.9% | [12] 19.4% | [14] 47.2% | [16] 48.4% | [18] 29.3% | [19] 17.7%

O=C(Nc1cnc(C(F)(F)F)cn1)c1cc(Cl)ccc1O
active: [1] 2.55% | [2] 8.55% | [3] 7.76% | [4] -4.96% | [5] 4.18% | [6] -6.58% | [7] -12.6% | [8] 2.57% | [9] 0.361% | [12] 7.07% | [13] -18.5% | [14] -21.1% | [15] -1.32% | [17] 3.19% | [18] -20.6% | [19] -3.59%
inactive: [10] 14.2% | [11] 24.9% | [16] 18.2%

O=C(c1ccc(C(F)(F)F)c(Cl)c1)N(Cc1ccc(Cl)cc1)c1ccc(-c2cc(C(F)(F)F)[nH]n2)c(O)c1
active: [1] 6.5% | [2] -5.3% | [4] -4.7% | [5] 6.77% | [6] -15.6% | [7] -1.27% | [9] 3.06% | [10] -73.8% | [12] 7.36% | [13] 1.34% | [14] -35.7% | [15] -9.88% | [16] 7.06% | [17] 2.09%
inactive: [3] 14.4% | [8] 12.8% | [11] 12.8% | [18] 10.3% | [19] 10.9%

CCN(CC)Cc1cc(Nc2nc(NC3CCC(N(C)C)CC3)c3ccccc3n2)ccc1OC (centres undefined)
active: [12] 7.54% | [18] -32.6% | [19] -10.2%
inactive: [1] 87.8% | [2] 75.5% | [3] 76.5% | [4] 79.4% | [5] 89.7% | [6] 25.3% | [7] 44% | [8] 67.8% | [9] 97.8% | [10] 12% | [11] 98.8% | [13] 69.1% | [14] 39.8% | [15] 74.9% | [16] 69.8% | [17] 73.9%

COc1ccc(C(=O)C(C#N)c2cc(OC)c(OC)c(OC)c2)cc1 (centres undefined)
inactive: [1] 113% | [2] 99.4% | [3] 105% | [4] 109% | [5] 107% | [6] 83.6% | [7] 85.2% | [8] 98.1% | [9] 97.6% | [10] 106% | [11] 114% | [12] 98.1% | [13] 106% | [14] 115% | [15] 103% | [16] 114% | [17] 93.8% | [18] 97.4% | [19] 102%

CN(CCO)c1ccc(N2Cc3ccccc3OC3=C2C(=O)c2c(O)ccc(O)c2C3=O)cn1
active: [1] -66.5% | [2] 0.236% | [3] -0.583% | [4] -46.3% | [5] -51.2% | [6] -71.9% | [7] -49.8% | [8] -18.9% | [9] -91.2% | [10] -81.8% | [11] -98.8% | [12] -1.58% | [13] -86.1% | [14] -90.2% | [15] -96.6% | [16] -59.7% | [17] -68.9% | [18] -91.6% | [19] -89%

Cc1c(C)c(C)c([N+](=O)[O-])c([N+](=O)[O-])c1C
inactive: [1] 107% | [2] 104% | [3] 116% | [4] 103% | [5] 108% | [6] 69% | [7] 98.7% | [8] 93.4% | [9] 93.6% | [10] 115% | [11] 92.2% | [12] 119% | [13] 90.1% | [14] 79.3% | [15] 107% | [16] 93% | [17] 92% | [18] 103% | [19] 104%

COc1ccc2nc(C)cc(Nc3ccccc3O)c2c1
active: [2] 0.475% | [4] -61.9% | [6] -23.7% | [8] 3.25% | [9] -67% | [12] 6.3% | [13] -12.4% | [14] 9.5% | [15] -41.7% | [17] -72.7%
inactive: [1] 100% | [3] 59.9% | [5] 20.6% | [7] 47.3% | [10] 89.9% | [11] 63.9% | [16] 64.8% | [18] 75.1% | [19] 81.8%

CCCCN(CCCC)CCC(O)c1cc2ccc(C(F)(F)F)cc2c2cc(C(F)(F)F)ccc12 (centres undefined)
inactive: [1] 43.1% | [2] 83.1% | [3] 61.3% | [4] 79.1% | [8] 64.8% | [9] 42.4% | [10] 33.3% | [11] 55.3% | [13] 47.8% | [14] 33.2% | [16] 63.3% | [17] 48.7% | [18] 41.6% | [19] 18.8%
active: [5] 5.31% | [6] -4.55% | [7] 3.17% | [12] 5.28% | [15] 7.74%

Oc1[nH]c2ccccc2c1/C=c1/ccc2c(c1)N=C(c1ccc(C(F)(F)F)cc1)N=2
active: [9] 6.1% | [15] -37.2%
inactive: [1] 67% | [2] 89.6% | [3] 76.8% | [4] 71.6% | [5] 41.1% | [6] 57.4% | [7] 40.7% | [8] 50% | [10] 78.8% | [11] 63.1% | [12] 14.6% | [13] 74.2% | [14] 46.6% | [16] 68.7% | [17] 67.4% | [18] 67.4% | [19] 44.6%

CCCCNCC(O)c1cc2c(Cl)cc(Cl)cc2c2cc(C(F)(F)F)ccc12 (centres undefined)
active: [1] -72.9% | [2] -69.4% | [3] -82.8% | [4] -80.8% | [5] -73.9% | [6] -89.5% | [7] -78.7% | [8] -83.3% | [9] -71.2% | [10] -76.8% | [11] -98% | [12] -69.1% | [13] -60.8% | [14] -74.8% | [15] -94.7% | [16] -80.5% | [17] -81.7% | [18] -72.4% | [19] -86.5%
